The list is not random: actives were taken first. Their share in the collection is about 2.4%.
TDP1 block: TDP1 (human) enzyme inhibition; Q9NUW8; recombinant TDP1, AlphaScreen DNA substrate cleavage; Potency, µM (series often up to 130 µM), most hits filed as inhibitors; 0.28% of 350,000 active; further: nearly all actives have a fitted effect of over 40% in size
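Here, a 5' biotin and 3' phosphotyrosine-FITC DNA oligonucleotide reports Tdp1 activity: intact substrate bridges AlphaScreen beads, while cleavage leaves a 3' phosphate and drops signal. All incubations at room temperature.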
PTAP TSG101 blk: blocks PTAP/TSG101 interaction to inhibit HIV-1 budding; Fluorescence polarization, FITC-PTAP peptide / Tsg101 binding; Potency, µM (highest dose often 115 µM), actives largely listed as inhibitors; 340,000 tested, under 10 active; AID 493005; Q99816; active means well fitted inhibition curve with a large enough effect in the main read-out, with a control signal flat, not every such curve was filed as active; inconclusive means small, poorly fitted or top-dose-only effect, or effect the other way, or a change in a side signal; inactive means no such curve, though single readings can be large or run the other way
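Fluorescence polarization binding of Tsg101 binding domain (10 uM final) to FITC-labeled PTAP peptide (50 nM final) in HEPES pH 7.5 buffer with NaCl, Tween 20, EDTA, TCEP. Compounds added before peptide; binding 20 min at RT.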
ClpP mod: qHTS Assay for Activators of ClpP | AID 651965, 2013 | purified B. subtilis ClpP, FRET peptide cleavage, 20 min | ATP-dependent Clp protease proteolytic subunit (Bacillus subtilis (strain 168)), P80244 | 1.9% of 340,000 active | Potency, µM (top dose mostly 57.5 µM); active means well fitted falling curve with a large enough effect; inconclusive means small, poorly fitted or top-dose-only effect; inactive means no such curve, though single readings can be large or run the other way; further: the source files actives as falling curves though it sought activators and does not explain the sign; nearly all actives have a fitted effect of over 65% in size
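Purified B. subtilis ClpP, 10 microg/mL final in Tris/HCl pH8 with KCl, BSA, glycerol and Tween-20, cleaved an Abz/nitrotyrosine-quenched decapeptide. Fluorescence (ex 320, em 430) was read at 0 and 20 min at room temperature. Delta was normalized to 5.8 microM ADEP and DMSO/no-enzyme controls.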
ALOX12 inh: inhibitors of human 12S-lipoxygenase ALOX12; 1.1% of 580,000 active; P18054; Potency, µM (series often up to 108 µM), hits mostly inhibitors; purified 12hLO, xylenol orange hydroperoxide absorbance; AID 1671190
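Purified human 12hLO (150 nM final) in 25 mM Hepes, 0.01% Triton X-100, pH 7.0 was preincubated 15 min at room temperature with compound. Then 40 uM arachidonic acid was added, 30 min. Hydroperoxide was read by Fe-XO absorbance ratio 573/405 nm.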
Rango release inh: inhibition of RanGTP-driven Rango-importin beta dissociation | Biochemical FRET Rango-importin beta, RanGTP-induced dissociation | Potency, µM (highest dose often 46.1 µM) | 0.071% of 340,000 active; calls by dose curve; further: nearly all actives have a fitted effect of over 45% in size
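Rango (0.1 uM)–importin beta (0.25 uM) complex; RanGTP-RCC1 trigger; 45 min RT; CFP/YFP FRET read.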
Rango-impB inh: inhibitors of Rango-importin beta complex formation. Potency, µM (top dose mostly 92.2 µM). AID 540263. 0.031% of 340,000 active. Rango CFP/YFP FRET sensor + importin beta, 45 min. Q14974; calls by dose curve; further: nearly all actives have a fitted effect of over 15% in size
Target sequence (Q14974 whole entry, looked up): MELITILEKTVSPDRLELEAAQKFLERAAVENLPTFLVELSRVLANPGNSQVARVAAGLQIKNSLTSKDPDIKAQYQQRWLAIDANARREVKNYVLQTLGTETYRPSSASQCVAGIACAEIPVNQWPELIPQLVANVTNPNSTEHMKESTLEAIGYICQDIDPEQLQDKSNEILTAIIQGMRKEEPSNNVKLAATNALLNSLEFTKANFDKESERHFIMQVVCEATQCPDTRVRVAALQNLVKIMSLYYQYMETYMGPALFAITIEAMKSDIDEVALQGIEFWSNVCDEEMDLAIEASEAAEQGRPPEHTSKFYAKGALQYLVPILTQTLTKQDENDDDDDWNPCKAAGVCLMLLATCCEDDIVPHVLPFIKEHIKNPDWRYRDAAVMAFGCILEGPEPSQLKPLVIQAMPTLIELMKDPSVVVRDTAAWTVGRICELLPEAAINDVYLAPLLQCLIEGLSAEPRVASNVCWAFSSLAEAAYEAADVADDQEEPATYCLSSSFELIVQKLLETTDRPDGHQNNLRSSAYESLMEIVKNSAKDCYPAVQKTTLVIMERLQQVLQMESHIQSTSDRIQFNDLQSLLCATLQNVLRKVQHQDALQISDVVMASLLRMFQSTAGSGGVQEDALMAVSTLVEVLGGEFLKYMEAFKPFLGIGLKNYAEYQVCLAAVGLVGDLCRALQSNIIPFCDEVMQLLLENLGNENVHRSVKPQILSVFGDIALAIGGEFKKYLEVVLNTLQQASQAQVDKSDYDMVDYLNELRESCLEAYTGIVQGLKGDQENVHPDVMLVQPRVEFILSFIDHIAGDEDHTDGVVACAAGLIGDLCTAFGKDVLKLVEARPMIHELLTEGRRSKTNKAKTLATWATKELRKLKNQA
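FRET biosensor Rango (snurportin 1 IBB between N-terminal EYFP and C-terminal Cerulean), 50 nM in PBS/1 mM DTT/0.02% Tween-20/0.1% BSA, preincubated 5 min RT with compound; 0.125 microM importin beta added, 45 min RT, CFP/YFP FRET ratio read.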
A number is an active result; ! = a repeat was not active. Unless noted, the call rests on the fitted dose curve; in most records, active means well fitted curve in the direction sought with a large enough effect; inconclusive means small, poorly fitted or top-dose-only effect, or another doubt; inactive means no such curve, though single readings can be large; an effect the other way counts as inactive or inconclusive.

Results for CCOc1nc(-c2ccc(C)cc2)ccc1-c1noc(COC)n1 ?
TDP1 block: inactive; PTAP TSG101 blk: inactive; ClpP mod: 32µM; ALOX12 inh: inactive; Rango release inh: inactive; Rango-impB inh: inactive

How did CCOc1cccc(C(c2c[nH]c3ccccc23)c2c[nH]c3ccccc23)c1O do in these assays?
ALOX12 inh: 3.98µM

How did CN1CCCCCCN(C(=O)c2ccsc2)[C@H]2CCC[C@H]2C1=O do in these assays?
ALOX12 inh: inactive

Results for CC(C)C1N=C2c3ccccc3N=C(SCC(=O)NCCc3ccc(S(N)(=O)=O)cc3)N2C1=O (stereo not drawn) ?
TDP1 block: inactive; PTAP TSG101 blk: inactive; ClpP mod: 31.6µM; ALOX12 inh: inactive; Rango release inh: inactive; Rango-impB inh: inactive

What do the screens show for `c1csc(-c2ccc3ccccc3n2)c1`?
TDP1 block: inactive; PTAP TSG101 blk: inactive; ClpP mod: 14.1µM; ALOX12 inh: inactive; Rango release inh: inactive; Rango-impB inh: inactive

What do the screens show for `Cc1ccc(NC(=O)N/C=C/c2ccco2)cc1C`?
TDP1 block: inactive; PTAP TSG101 blk: inactive; ClpP mod: inactive; ALOX12 inh: 28µM; Rango release inh: inactive; Rango-impB inh: inconclusive

Results for Cc1ccc2c(CN3CCN(S(=O)(=O)c4ccc(Cl)cc4)CC3)cc(=O)oc2c1C ?
TDP1 block: inactive; PTAP TSG101 blk: inactive; ClpP mod: 14µM; ALOX12 inh: inactive; Rango release inh: inactive; Rango-impB inh: inactive

How did CCc1nnc(NS(=O)(=O)c2ccc(NC(=S)NC(=O)/C=C/c3ccc([N+](=O)[O-])cc3)cc2)s1 do in these assays?
TDP1 block: inactive; PTAP TSG101 blk: inactive; ClpP mod: inactive; ALOX12 inh: inconclusive; Rango release inh: inactive; Rango-impB inh: inactive

What do the screens show for `COc1ccc(-c2cn3cccnc3n2)cc1NC(=O)c1ccc(Br)o1`?
TDP1 block: 50µM; PTAP TSG101 blk: inactive; ClpP mod: inconclusive; ALOX12 inh: inactive; Rango release inh: inactive; Rango-impB inh: inactive

How did C=CCOc1ccc2c(CC)cc(=O)oc2c1C do in these assays?
TDP1 block: inactive; PTAP TSG101 blk: inactive; ClpP mod: 25µM; ALOX12 inh: inactive; Rango release inh: inactive; Rango-impB inh: inactive

How did COC(=O)CCC(=O)Nc1sc(Cc2ccccc2)c(C)c1C(N)=O do in these assays?
TDP1 block: inactive; PTAP TSG101 blk: inactive; ALOX12 inh: 20µM; Rango release inh: inactive; Rango-impB inh: inactive

Results for COCC(=O)N1CCn2c(nn(-c3ccc(C)cc3)c2=O)C1 ?
ALOX12 inh: inactive

Results for O=C(O)c1ccc(CN(c2ccccn2)S(=O)(=O)c2ccccc2)cc1 ?
TDP1 block: inactive; PTAP TSG101 blk: inactive; ClpP mod: 28µM; ALOX12 inh: inactive; Rango release inh: inactive; Rango-impB inh: inactive

What do the screens show for `CCCCCCCCN1C(=O)[C@H](CC(=O)NCc2ccc(C)o2)C[C@@]2(C(=O)OC)CCCCC=C12`?
ClpP mod: inactive; ALOX12 inh: 35µM

How did O=C(OCC(=O)N1CCCC1)c1cc(-c2ccco2)nc2ccccc12 do in these assays?
ALOX12 inh: 6.3µM

How did O=C1C[C@@H](c2ccc(O)c(O)c2)Oc2c1ccc(O[C@@H]1O[C@H](CO)[C@@H](O)[C@H](O)[C@H]1O)c2O do in these assays?
TDP1 block: inactive; ALOX12 inh: inconclusive

Results for CNC(=O)CCn1ncc2cc(OC3CCc4cccc(-c5ccc(O)c(F)c5)c43)ccc21 (stereo not drawn) ?
ALOX12 inh: 50µM

How did Cc1ccc(Nc2c(-c3ccccc3O)nc3cc(C)ccn23)cc1 do in these assays?
TDP1 block: inactive; ClpP mod: 28µM; ALOX12 inh: inactive

What do the screens show for `Cc1cc(C(=O)CSc2nnc(COc3ccc(Cl)cc3)n2C)c(C)n1CC1CCCO1` (stereo not drawn)?
ALOX12 inh: inactive

Results for CCOC(=O)c1nc2ccccc2nc1Nc1cccc(OC)c1 ?
ALOX12 inh: inactive

How did Cc1ccc(C)c(NC(=S)NCCc2c[nH]c3ccccc23)c1 do in these assays?
TDP1 block: inactive; PTAP TSG101 blk: inactive; ALOX12 inh: inconclusive; Rango release inh: inactive; Rango-impB inh: inconclusive

Results for COc1ccc([N+](=O)[O-])cc1NC(=O)CSc1nc(C)c(C)c(C)n1 ?
TDP1 block: inactive; PTAP TSG101 blk: inactive; ClpP mod: inactive; ALOX12 inh: inactive; Rango release inh: inactive; Rango-impB inh: inactive

How did Cc1cc(Br)ccc1NC(=O)c1sc2nc(-c3ccncc3)ccc2c1N do in these assays?
ALOX12 inh: inactive

What do the screens show for `COc1ccc(-c2ccc(OC)c([C@H]3[C@H]4C=CC[C@@H](C)[C@@H]4C(=O)N3Cc3ccccc3)c2)cc1`?
TDP1 block: inactive; PTAP TSG101 blk: inactive; ClpP mod: 25.1µM; ALOX12 inh: inactive; Rango release inh: inconclusive; Rango-impB inh: inactive

What do the screens show for `CCOc1ccccc1C(=O)Nc1c(C(=O)Nc2ccc(F)cc2)oc2ccccc12`?
TDP1 block: inactive; ClpP mod: 32µM; ALOX12 inh: inactive

Results for Cc1c2cnn(CC(=O)NCc3ccc(F)cc3)c(=O)c2c(C)n1Cc1ccccc1F ?
TDP1 block: inactive; ClpP mod: inactive; ALOX12 inh: inactive

Results for CCN(CC)N=Nc1ccc(C(=O)O)cc1 ?
TDP1 block: inactive; PTAP TSG101 blk: inactive; ClpP mod: inactive; ALOX12 inh: inconclusive; Rango release inh: inactive; Rango-impB inh: inactive

How did O=C(CC1CCCC1)NCCCNC(=O)CC1CCCC1 do in these assays?
ALOX12 inh: inactive

How did O=C(NCc1ccc(F)cc1)c1cc2c(s1)-c1ccccc1SC2 do in these assays?
TDP1 block: inactive; ClpP mod: inactive; ALOX12 inh: inactive

Results for CC(=O)Oc1c(/C=C(\C#N)C(N)=O)[nH]c2ccccc12 ?
TDP1 block: inactive; PTAP TSG101 blk: inconclusive; ClpP mod: 25.1µM; ALOX12 inh: inconclusive; Rango release inh: inconclusive; Rango-impB inh: inconclusive

Results for O=S(=O)(c1ccc(=S)[nH]c1)N1CCN(Cc2ccccc2)CC1 ?
TDP1 block: inactive; PTAP TSG101 blk: inactive; ClpP mod: inactive; ALOX12 inh: 40µM; Rango release inh: inactive; Rango-impB inh: inactive

Results for COc1ccc(/C=C2/C(=O)ON=C2c2ccccc2)cc1OC ?
TDP1 block: inactive; PTAP TSG101 blk: inactive; ClpP mod: inactive; ALOX12 inh: inconclusive; Rango release inh: inactive; Rango-impB inh: inactive

Bioassay records as filed in PubChem BioAssay.
